Measured values: PubChem BioAssay (NCI)
The panel holds about 79,000 compounds, 15% with a hit somewhere; the sample as a whole holds those more often. No stated cut-off is given here; in the data, active means growth inhibition above about 70%; inactive means the rest.

Tests used:
[1] = NCI Yeast Anticancer Drug Screen. Data for the rad50 strain (AID 155);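 further: 0% = growth of vehicle-only cultures of the same strain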; details: S. cerevisiae rad50 strain growth inhibition; at 50.0 µM; hits give high values
How it was run: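 Cells are treated with compound, grown, and their growth is then scored against vehicle-only cultures of the same repair-deficient yeast strain.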

[2] = NCI Yeast Anticancer Drug Screen. Data for the mec2-1 strain (AID 157); details: S. cerevisiae mec2-1 strain, at 50.0 µM, hits give high values
How it was run: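 Compounds were applied to mec2-1 yeast cells. Their growth was then compared with that of vehicle-treated cultures to give growth inhibition.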

[3] = NCI Yeast Anticancer Drug Screen. Data for the sgs1 mgt1 strain (AID 161);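 further: 0% = growth of cultures given vehicle only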; details: S. cerevisiae sgs1 mgt1 strain, at 50.0 µM, hits give high values
How it was run: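 This yeast growth screen uses a strain with defined DNA-repair lesions; compound-treated growth is compared with vehicle-treated growth.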

[4] = NCI Yeast Anticancer Drug Screen. Data for the cln2 rad14 strain (AID 165);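 further: 0% = growth equal to vehicle treated cultures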; details: S. cerevisiae cln2 rad14 strain, at 50.0 µM, hits give high values
How it was run: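 Strain: cln2 rad14 yeast, altered in cell cycle control and DNA damage repair. Read-out: growth inhibition vs vehicle.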

[5] = NCI Yeast Anticancer Drug Screen. Data for the bub3 strain (AID 167); details: S. cerevisiae bub3 mutant strain, at 50.0 µM, hits give high values
How it was run: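 Part of a panel of yeast mutants defective in DNA damage repair or cell cycle regulation. Each strain is grown with compound, and inhibition is calculated relative to solvent-treated cultures.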

[6] = NCI Yeast Anticancer Drug Screen. Data for the mlh1 rad18 strain (AID 175); details: S. cerevisiae mlh1 rad18 strain growth inhibition; at 50.0 µM; hits give high values
How it was run: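 A repair-deficient yeast strain is exposed to test compound, and growth is scored relative to vehicle-treated controls.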

Measured: growth inhibition

C=C1CC(CCCCC2CC(=C)C(=O)O2)OC1=O (stereo not drawn)
inactive: [1] 1.45% | [2] -15.8% | [3] -8.1% | [4] -104% | [5] -12.7% | [6] -24.6%

CCOC(=O)NC(=S)Nc1nonc1-c1ccccc1
inactive: [1] 1.35% | [2] 2% | [3] 36% | [4] -9.65% | [5] 15.6% | [6] 26.2%

Cc1ccc(S(=O)(=O)C2(NC(=O)C3CC3)CC2)cc1
inactive: [1] -6.5% | [2] -12.1% | [3] -26.2% | [4] -11.1% | [5] -30.7% | [6] -5.7%

Nc1ncnc2c1ncn2-c1ccc(N(CCO)CCO)cc1
inactive: [1] 5.5% | [2] -12.3% | [3] -1.15% | [4] -30.2% | [5] -9.45% | [6] 8.35%

COC(=O)C12c3ccccc3C3C(c4ccccc41)C32 (stereo not drawn)
inactive: [1] 11.9% | [2] 13.5% | [3] 22.8% | [4] 17.6% | [5] 2.2% | [6] 20.6%

CCN(CC)c1ccc2c(c1)Oc1ccc(N(C(C)=O)c3ccccc3)cc1C21OC(=O)c2ccccc21 (stereo not drawn)
inactive: [1] 25.5% | [2] 13.1% | [3] 29.6% | [4] 31% | [5] 51.4% | [6] 19.2%

O=c1[nH]cnc2c1CN(c1ccc(Cl)cc1)C2
inactive: [1] -14.5% | [2] 3.45% | [3] -11.3% | [4] -29.6% | [5] -19.2% | [6] -1.9%

COc1nc(C(=O)O)c(Cl)c(OC)c1Cl
inactive: [1] -34.6% | [2] -21.8% | [3] -40.5% | [4] -4.95% | [5] -39.6% | [6] -35%

CN(C)CC(C)(C)C(=O)c1ccc(F)cc1
inactive: [1] 5.35% | [2] 5.8% | [3] -0.1% | [4] 3.55% | [5] 1.7% | [6] 12.3%

CC1CCc2c(nc(C#N)c(=N)n2O)C1 (stereo not drawn)
inactive: [1] 8.25% | [2] -3.2% | [3] 6.8% | [4] -40.2% | [5] -12.2% | [6] -6.75%

CC(=O)OC1CC2CC1C1CC=CC21 (stereo not drawn)
inactive: [1] 35.2% | [2] -2% | [3] -0.4% | [4] 34.1% | [5] 2.4% | [6] 14.4%

O=C(Nc1ccccc1)SC1CCCCC1
inactive: [1] -4.6% | [2] 4.95% | [3] -8.7% | [4] -21.1% | [5] 3.8% | [6] -1.9%

Cc1c(-c2ccccc2)nnn1-c1ccc(F)cc1F
inactive: [1] 1.7% | [2] -28.8% | [3] 13.4% | [4] -10.6% | [5] 20.8% | [6] -9.35%

COc1ccc(-n2c(=O)c(N=Nc3ccccc3Cl)c(O)n(-c3ccccc3OC)c2=S)cc1
inactive: [1] 22.4% | [2] 4.65% | [3] 33.2% | [4] -33.1% | [5] 2.2% | [6] 3.2%

OC(COc1c2ccccc2nc2ccccc12)CN1CCN(c2ccccc2)CC1 (stereo not drawn)
inactive: [1] 21.9% | [2] -5.45% | [3] 6.5% | [4] 9% | [5] 0.9% | [6] 19.9%

COC(=O)c1cccc(C)c1C(=O)c1ccc(C)cc1C
inactive: [1] 9.65% | [2] 26.6% | [3] 53.1% | [4] -22.5% | [5] 57.8% | [6] 57.2%

CCOc1ccc(NC(=O)C(=O)C(/C(=N/N)C(=O)OC)c2nc3ccc([N+](=O)[O-])cc3[nH]c2=O)cc1 (stereo not drawn)
inactive: [1] 6.9% | [2] -6% | [3] 3.5% | [4] 13.3% | [5] 7% | [6] 21.9%

O=[N+]([O-])c1cccnc1Oc1cccc(C(F)(F)F)c1
inactive: [1] -16.8% | [2] 21.9% | [3] 14.4% | [4] -7.95% | [5] -16.1% | [6] 1.15%

c1ccc2c(c1)nn1c3ccc4nonc4c3[n-][n+]21
inactive: [1] 1.2% | [2] -0.5% | [3] 25.9% | [4] 13.2% | [5] 31.4% | [6] -11.4%

CCCCCCCCCCCCNCC(O)c1cc(-c2ccccc2)nc2c(Cl)cc(Cl)cc12 (stereo not drawn)
inactive: [1] 8.1% | [2] 8.9% | [3] 31.9% | [4] 29.1% | [5] -8% | [6] 26.5%

COc1ccc2oc(=O)[nH]c2c1
inactive: [1] 5.3% | [2] -3.95% | [3] 9.9% | [4] 13.1% | [5] -6.9% | [6] -4.5%

Cc1c(C)c(C(C)O)c(C)c(C(C)O)c1C (stereo not drawn)
inactive: [1] 4.55% | [2] 5.65% | [3] 17.6% | [4] 21.6% | [5] 11.7% | [6] 18.6%

CCSCC1C=CC(n2cnc3c(N)ncnc32)O1 (stereo not drawn)
inactive: [1] -10.3% | [2] -29.2% | [3] -22.1% | [4] -0.25% | [5] 5.55% | [6] 10.1%

CN(C)S(=O)(=O)c1c(N)ncn1C
inactive: [1] 12.7% | [2] 6.85% | [3] -9.1% | [4] 7.25% | [5] 9.65% | [6] 5%

CCC(=O)OCCOC(=O)CC
inactive: [1] 26.8% | [2] 16.7% | [3] 6.9% | [4] 18.6% | [5] 23.6% | [6] 9.25%

CN1CCC(=O)C(c2ccccc2)(c2ccccc2)CC1
inactive: [1] -8% | [2] -8.6% | [3] 3.45% | [4] -24.9% | [5] 28.4% | [6] -26.7%

O=C1OC(c2ccccc2)=N/C1=C\c1ccco1
inactive: [1] -2.95% | [2] -19.3% | [3] -24.4% | [4] 19.6% | [5] -22.2% | [6] 23.6%

O=C1C2=C(c3ccccc31)C(c1ccc([N+](=O)[O-])cc1)NC(=S)N2 (stereo not drawn)
inactive: [1] 5.6% | [2] 8.7% | [3] 1.8% | [4] 9.8% | [5] -3.6% | [6] 32.5%

CCOC(=O)C(C)F (stereo not drawn)
inactive: [1] 6.1% | [2] -26.1% | [3] 1.55% | [4] -1.15% | [5] -8.45% | [6] 3.75%

Cc1ccc(Nc2nnc(Nc3ccc(C)cn3)c3ccccc23)nc1
inactive: [1] -10.7% | [2] -12.4% | [3] -4.55% | [4] -18.8% | [5] 4.1% | [6] -7.95%

Cc1ccc(S(=O)(=O)OCC2OC(CCCO)C/C([Si](C)(C)C)=C\CC2Cl)cc1 (stereo not drawn)
inactive: [1] 48.8% | [2] 19.9% | [3] 38.2% | [4] 31.6% | [5] 34.5% | [6] 19.4%

CN(C)c1nc(N(C)C)n2c(-c3ccccc3[N+](=O)[O-])nnc2n1
inactive: [1] 48.3% | [2] 18.4% | [3] 22% | [4] 23.4% | [5] 13.3% | [6] 33.4%

CC1(C)OC2CC(=O)OCC23C1CC(=O)C1(C)C3CCC2(C)C(c3ccoc3)OC(=O)C3OC321 (stereo not drawn)
inactive: [1] -7.65% | [2] 1.4% | [3] -0.55% | [4] 10.1% | [5] 8.7% | [6] 18.5%

NCCNc1nc(NCCN)nc(N(CCN)CCN)n1
inactive: [1] 4.85% | [2] -4.9% | [3] 7.6% | [4] 9% | [5] -17.3% | [6] 4.05%

O=c1[nH]c2cc(Cl)c([N+](=O)[O-])cc2c2ccc(Cl)cc12
inactive: [1] 3.15% | [2] -7.7% | [3] -1.6% | [4] -10.7% | [5] 3.1% | [6] 8.05%

CCN(CC)c1ccc(S(=O)(=O)NC(=O)OC)cc1
inactive: [1] 3.55% | [2] -2% | [3] -0.65% | [4] 3.45% | [5] -1.25% | [6] -5.5%

S=C1SCN(c2ccc(Br)cc2)CN1c1ccc2[nH]c(=S)sc2c1
inactive: [1] 10.6% | [2] 15.3% | [3] 26.1% | [4] 0.45% | [5] 12.1% | [6] 5.65%

C[N+]1(CC[N+]2(C)CCCC2c2cccnc2)CCCC1c1cccnc1 (stereo not drawn)
inactive: [1] 6.15% | [2] -0.2% | [3] -16.9% | [4] -34.5% | [5] 28% | [6] 19.9%
